# In PubChem BioAssay AID2665 (Vanderbilt High Throughput Screening Facility, 2010):
# Active and inactive are the calls of the source. No rule for the calls is given here.
# Experiments:
# [1] = biological target: Muscarinic acetylcholine receptor M1 (Rattus norvegicus) (UniProt P08482); assay: M5 positive allosteric modulators, analog testing, SAR follow-up, CHO cells, calcium, ACh EC10, single 30 µM (AID 2665); settings: rat M1 potentiation, CHO calcium; at 30 µM; stronger effect = higher value;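 also: 100% = response to a maximal acetylcholine concentration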
# [2] = biological target: Muscarinic acetylcholine receptor M5 (Homo sapiens) (UniProt P08912); assay: as above; settings: CHO hM5 calcium flux, ACh EC10 potentiation; at 30 µM; stronger effect = higher value
# Chain of Muscarinic acetylcholine receptor M5 (Homo sapiens) (P08912 whole entry, looked up): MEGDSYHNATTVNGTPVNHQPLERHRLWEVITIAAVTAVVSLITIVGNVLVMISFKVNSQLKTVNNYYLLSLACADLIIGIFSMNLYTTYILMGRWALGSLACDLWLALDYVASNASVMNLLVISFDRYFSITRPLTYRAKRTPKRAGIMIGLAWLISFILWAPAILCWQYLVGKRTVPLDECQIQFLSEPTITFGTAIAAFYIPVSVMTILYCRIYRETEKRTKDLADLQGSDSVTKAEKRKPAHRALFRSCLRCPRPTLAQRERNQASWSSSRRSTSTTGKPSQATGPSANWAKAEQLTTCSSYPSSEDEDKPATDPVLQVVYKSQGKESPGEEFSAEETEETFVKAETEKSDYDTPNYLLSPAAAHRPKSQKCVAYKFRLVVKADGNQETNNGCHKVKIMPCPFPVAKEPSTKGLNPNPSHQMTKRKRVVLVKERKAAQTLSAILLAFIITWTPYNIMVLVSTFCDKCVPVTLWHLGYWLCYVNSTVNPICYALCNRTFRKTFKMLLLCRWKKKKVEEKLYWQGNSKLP
SMILES,% ACh max response [1],% ACh max response [2]
O=C1C(=O)N(Cc2ccc(C(F)(F)F)cc2)c2c(F)cccc21,60.9%,71.1% (active)
O=C1C(=O)N(Cc2ccccc2Cl)c2ccc(OC(F)(F)F)cc21,12.3%,51.9% (active)
COc1cccc(CN2C(=O)C(=O)c3ccccc32)c1,19.4%,28% (inactive)
COc1cccc(CN2C(=O)C(=O)c3cc(OC(F)(F)F)ccc32)c1,28.6%,70.1% (active)
Cc1ccccc1CN1C(=O)C(=O)c2c(Cl)ccc(Cl)c21,13.7%,16.4% (inactive)
O=C1C(=O)N(Cc2ccc(Br)cc2F)c2ccccc21,49.2%,48.5% (active)
O=C1C(=O)N(Cc2ccccc2Cl)c2ccc(F)cc21,41.4%,39.9% (active)
O=C1C(=O)N(Cc2ccc(OC(F)(F)F)cc2)c2ccc(OC(F)(F)F)cc21,13.8%,58.9% (active)
O=C1C(=O)N(Cc2ccc(Br)cc2F)c2ccc(Cl)cc21,29.9%,30.4% (inactive)
COc1ccc(CN2C(=O)C(=O)c3cc(Cl)ccc32)cc1,20.3%,32.6% (inactive)
O=C1C(=O)N(Cc2ccccc2C(F)(F)F)c2ccc(F)cc21,47.8%,36.1% (active)
COc1ccc(-c2ccc(CN3C(=O)C(=O)c4ccccc43)cc2)cc1,20.1%,30.8% (inactive)
Cc1ccc2c(c1)C(=O)C(=O)N2Cc1ccccc1C(F)(F)F,17.8%,30.6% (inactive)
COc1ccc(CN2C(=O)C(=O)c3cc(OC(F)(F)F)ccc32)cc1,12.7%,60.7% (active)
O=C1C(=O)N(Cc2ccc(F)cc2F)c2ccc(F)cc21,47.3%,60.3% (active)
O=C1C(=O)N(Cc2ccccc2Cl)c2ccccc21,43.4%,42% (active)
O=C1C(=O)N(Cc2ccccc2Cl)c2c(Cl)ccc(Cl)c21,13.1%,18.9% (inactive)
Cc1ccc2c(c1)C(=O)C(=O)N2Cc1ccc(Br)cc1F,22.3%,27.8% (inactive)
CCCOc1ccc(-c2ccc(CN3C(=O)C(=O)c4ccccc43)cc2)cc1,24.2%,48.6% (active)
O=C1C(=O)N(Cc2ccccc2F)c2c(F)cccc21,42.7%,42.4% (active)

SMILES,% ACh max response [1],% ACh max response [2]
COc1ccc(CN2C(=O)C(=O)c3cc(C)ccc32)cc1,14.1%,21.2% (inactive)
O=C1C(=O)N(Cc2ccc(OC(F)(F)F)cc2)c2ccccc21,54.7%,60.5% (active)
O=C1C(=O)N(Cc2ccc(F)cc2F)c2ccc(Cl)cc21,32.4%,44.9% (active)
O=C1C(=O)N(Cc2c(F)cccc2F)c2c(Cl)cccc21,38.8%,23.6% (inactive)
O=C1C(=O)N(Cc2ccc(OC(F)(F)F)cc2)c2ccc(F)cc21,59.8%,58.4% (active)
O=C1C(=O)N(Cc2ccc(Br)cc2F)c2ccc(OC(F)(F)F)cc21,11.6%,36.4% (inactive)
O=C1C(=O)N(Cc2ccc(F)cc2F)c2ccc(OC(F)(F)F)cc21,25.9%,61.9% (active)
O=C1C(=O)N(Cc2ccccc2C(F)(F)F)c2ccccc21,37.9%,40.2% (active)
O=C1C(=O)N(Cc2ccc(Br)cc2F)c2ccc(F)cc21,70.5%,64% (active)
O=C1C(=O)N(Cc2ccc(OC(F)(F)F)cc2)c2c(F)cccc21,51.8%,57.7% (active)
Cc1cccc2c1N(Cc1ccccc1F)C(=O)C2=O,24.9%,24.6% (inactive)
O=C1C(=O)N(Cc2ccc(F)cc2F)c2c(F)cccc21,64.4%,68.9% (active)
O=C1C(=O)N(Cc2ccc(Br)cc2)c2c(F)cccc21,62.7%,51.7% (active)
COc1ccccc1-c1ccc(CN2C(=O)C(=O)c3ccccc32)cc1,47.6%,58.1% (active)
O=C1C(=O)N(Cc2ccc(-c3ccc(F)nc3)cc2)c2ccccc21,41%,46% (active)
COc1ccc(CN2C(=O)C(=O)c3cccc(F)c32)cc1,54.6%,44.4% (active)
O=C1C(=O)N(Cc2ccccc2C(F)(F)F)c2ccc(OC(F)(F)F)cc21,22.6%,56.5% (active)
O=C1C(=O)N(Cc2ccc(Br)cc2)c2c(Cl)ccc(Cl)c21,12.1%,20.7% (inactive)
COc1ccc(CN2C(=O)C(=O)c3ccccc32)cc1,43.6%,29.2% (active)
O=C1C(=O)N(Cc2ccc(-c3ccc(Cl)cc3)cc2)c2ccccc21,45.1%,6.53% (active)
